Values joined by “and” are separate entries in the source; they are usually repeats but may differ in a detail not shown here. Equal values may be shown once. About 2,000 (36%) of roughly 5,500 compounds were called active. About 18% were inconclusive and are not listed. Rule as the data show it: active = normalized growth mostly below about 0.91 (no sharp cut-off); inconclusive = no clear call, values can overlap the other calls; inactive = mostly above about 0.92. This is one part of the list.
Assay: chemical genetic growth profiling, strain panel (AID 1159580);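 also: tested at 20 µM; growth read once vehicle control cultures reached saturation at 30 °C; 1 = growth at the plate median or of vehicle wells; lower values mean less growth of the strain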
Settings: S. cerevisiae deletion strains, growth OD

Measured: normalized growth

CCCCC(=O)O[C@H]1CCC2C3CCc4cc(O)ccc4C3CC[C@@]21C (some centres not stated)
inactive: locus YAL021C, strain ccr4, hits give low values 1.02 | locus YAL026C, strain drs2, hits give low values 1.02 | locus YAL030W, strain snc1, hits give low values 1.03 | locus YBL061C, strain skt5, hits give low values 1.01 | locus YBR009C, strain hhf1, hits give low values 0.988 | locus YBR021W, strain FUR4, hits give low values 0.99 | locus YBR023C, strain chs3, hits give low values 1.01 | locus YBR171W, strain sec66, hits give low values 1.03 | locus YBR229C, strain ROT2, hits give low values 0.943 | locus YBR231C, strain swc5, hits give low values 1.04 | locus YBR279W, strain paf1, hits give low values 1.01 | locus YCL011C, strain gbp2, hits give low values 1.01 | locus YCL016C, strain dcc1, hits give low values 0.979 | locus YCL029C, strain bik1, hits give low values 0.98 | locus YCL061C, strain MRC1, hits give low values 1.02 | locus YCL069W, strain vba3, hits give low values 1.01 | locus YCR088W, strain abp1, hits give low values 1.01 | locus YDL005C, strain med2, hits give low values 1.01 | locus YDL035C, strain GPR1, hits give low values 0.948 | locus YDL040C, strain nat1, hits give low values 1.02 | locus YDL074C, strain BRE1, hits give low values 0.926 | locus YDL101C, strain DUN1, hits give low values 0.98 | locus YDL134C, strain PPH21, hits give low values 0.954 | locus YDL185W, strain tfp1, hits give low values 0.988 | locus YDL192W, strain arf1, hits give low values 1 | locus YDR001C, strain nth1, hits give low values 1.01 | locus YDR069C, strain doa4, hits give low values 1.01 | locus YDR101C, strain arx1, hits give low values 0.953 | locus YDR137W, strain rgp1, hits give low values 0.973 | locus YDR150W, strain NUM1, hits give low values 0.988 | locus YDR159W, strain sac3, hits give low values 0.953 | locus YDR162C, strain NBP2, hits give low values 0.919 | locus YDR195W, strain ref2 1.03 | locus YDR297W, strain sur2, hits give low values 1.03 | locus YDR318W, strain mcm21, hits give low values 0.996 | locus YDR334W, strain swr1, hits give low values 1.02 | locus YDR335W, strain msn5, hits give low values 1.02 | locus YDR388W, hits give low values 0.992 | locus YDR392W, strain spt3, hits give low values 0.804 | locus YDR502C, strain sam2, hits give low values 0.995 | locus YEL003W, strain gim4, hits give low values 1.02 | locus YEL037C, strain rad23, hits give low values 1.02 | locus YEL061C, strain CIN8 (second series), hits give low values 1.02 | locus YEL061C, strain CIN8, hits give low values 0.985 | locus YER015W, strain faa2, hits give low values 1 | locus YER016W, strain bim1, hits give low values 1 | locus YER110C, hits give low values 1.01 | locus YER111C, strain swi4, hits give low values 1.01 | locus YER155C, strain BEM2 (second series), hits give low values 1.03 | locus YER155C, strain BEM2, hits give low values 0.979 | locus YER167W, strain BCK2, hits give low values 0.979 | locus YFR010W, strain ubp6, hits give low values 1.04 | locus YGL078C, strain dbp3, hits give low values 1.01 | locus YGL086W, strain mad1, hits give low values 0.968 | locus YGL167C, strain pmr1, hits give low values 1.04 | locus YGL173C, strain kem1, hits give low values 1.01 | locus YGL227W, strain vid30, hits give low values 1.01 | locus YGL240W, strain doc1, hits give low values 1.04 | locus YGL248W, strain PDE1, hits give low values 0.976 | locus YGL253W, strain hxk2, hits give low values 0.997 | locus YGR078C, strain PAC10, hits give low values 0.973 | locus YGR135W, strain pre9, hits give low values 1.07 | locus YGR252W, strain gcn5, hits give low values 1.1 | locus YHR013C, strain ard1, hits give low values 1.03 | locus YHR027C, strain rpn1, hits give low values 1.02 | locus YHR030C, strain SLT2, hits give low values 0.98 and 0.996 | locus YHR079C, strain IRE1 (second series), hits give low values 0.997 | locus YHR079C, strain IRE1, hits give low values 0.989 | locus YHR094C, strain hxt1, hits give low values 0.991 | locus YHR129C, strain ARP1, hits give low values 0.989 | locus YHR142W, strain chs7, hits give low values 1.01 | locus YHR200W, strain rpn10, hits give low values 0.998 | locus YIL066C, strain RNR3, hits give low values 0.961 | locus YIL073C, strain SPO22, hits give low values 1 | locus YIL125W, strain kgd1, hits give low values 0.998 | locus YIR030C, strain dcg1, hits give low values 1.01 | locus YJL092W, strain hpr5, hits give low values 1.01 | locus YJL095W, strain BCK1 (second series), hits give low values 1.02 | locus YJL095W, strain BCK1, hits give low values 0.926 and 0.996 | locus YJL115W, strain asf1, hits give low values 1.02 | locus YJL129C, strain trk1, hits give low values 0.996 | locus YJL134W, strain LCB3, hits give low values 0.982 | locus YJL154C, strain vps35, hits give low values 1.01 | locus YJL164C, strain tpk1, hits give low values 0.987 | locus YJL166W, strain qcr8, hits give low values 1.02 | locus YJL168C, strain set2, hits give low values 1 | locus YJL187C, strain SWE1 (second series), hits give low values 0.982 | locus YJL187C, strain SWE1, hits give low values 1.02 | locus YJR043C, strain POL32, hits give low values 0.955 | locus YJR066W, strain TOR1, hits give low values 0.916 | locus YKL009W, strain mrt4, hits give low values 0.95 | locus YKL068W, hits give low values 0.989 | locus YKL085W, strain MDH1 (second series), hits give low values 1.01 | locus YKL085W, strain MDH1, hits give low values 1.01 | locus YKL160W, strain elf1, hits give low values 1.01 | locus YKL190W, strain CNB1, hits give low values 0.992 | locus YKR001C, strain vps1, hits give low values 0.959 | locus YKR026C, strain gcn3, hits give low values 1.01 | locus YKR091W, strain srl3, hits give low values 1.01 | locus YLL001W, strain dnm1, hits give low values 1.02 | locus YLL026W, hits give low values 1.02 | locus YLL041C, strain sdh2, hits give low values 1.02 | locus YLR027C, strain aat2, hits give low values 1.03 | locus YLR039C, strain RIC1, hits give low values 0.848 | locus YLR058C, strain SHM2, hits give low values 0.96 | locus YLR102C, strain apc9, hits give low values 1.01 | locus YLR113W, strain HOG1, hits give low values 1.03 | locus YLR221C, strain rsa3, hits give low values 0.995 | locus YLR258W, strain gsy2, hits give low values 1 | locus YLR262C, strain YPT6 (second series), hits give low values 0.974 | locus YLR262C, strain YPT6, hits give low values 0.749 | locus YLR268W, strain sec22, hits give low values 0.982 | locus YLR320W, strain mms22, hits give low values 0.981 | locus YLR330W, strain CHS5, hits give low values 0.984 | locus YLR342W, strain FKS1 (second series), hits give low values 0.98 | locus YLR342W, strain FKS1, hits give low values 0.998 | locus YLR357W, strain rsc2, hits give low values 0.999 | locus YLR370C, strain arc18, hits give low values 1.03 | locus YLR371W, strain rom2, hits give low values 0.985 | locus YLR384C, strain iki3, hits give low values 1.02 | locus YLR418C, strain cdc73, hits give low values 1.02 | locus YML016C, strain PPZ1, hits give low values 0.979 | locus YML032C, strain rad52, hits give low values 0.987 | locus YML120C, strain ndi1, hits give low values 1.02 | locus YML124C, strain tub3, hits give low values 1 | locus YMR058W, strain fet3, hits give low values 1.02 | locus YMR078C, strain ctf18, hits give low values 1 | locus YMR125W, strain sto1, hits give low values 0.999 | locus YMR129W, hits give low values 1.01 | locus YMR205C, strain PFK2, hits give low values 0.985 | locus YMR223W, strain ubp8, hits give low values 1.04 | locus YMR231W, strain pep5, hits give low values 1.05 | locus YMR307W, strain GAS1, hits give low values 0.881 | locus YNL067W, strain RPL9B, hits give low values 0.982 | locus YNL071W, strain lat1, hits give low values 0.965 | locus YNL128W, strain TEP1, hits give low values 0.982 | locus YNL183C, strain NPR1, hits give low values 0.983 | locus YNL209W, strain ssb2, hits give low values 1.02 | locus YNL233W, strain BNI4, hits give low values 0.986 | locus YNL248C, strain rpa49, hits give low values 1.01 | locus YNL250W, strain rad50, hits give low values 0.984 | locus YNL271C, strain bni1, hits give low values 1 | locus YNL298W, strain CLA4, hits give low values 1 | locus YNL307C, strain MCK1, hits give low values 1 | locus YNL322C, strain KRE1 (second series), hits give low values 1.01 | locus YNL322C, strain KRE1, hits give low values 0.998 | locus YNR049C, strain mso1, hits give low values 1 | locus YNR052C, strain pop2, hits give low values 1.01 | locus YOL012C, strain htz1 1.24 | locus YOL147C, strain pex11, hits give low values 1.01 | locus YOR001W, strain rrp6, hits give low values 1.03 | locus YOR061W, strain CKA2, hits give low values 0.962 | locus YOR069W, strain VPS5, hits give low values 0.984 | locus YOR070C, strain gyp1, hits give low values 1.02 | locus YOR080W, strain dia2, hits give low values 1.03 | locus YOR083W, strain WHI5, hits give low values 1 | locus YOR106W, strain vam3, hits give low values 1.04 | locus YOR136W, strain idh2, hits give low values 1 | locus YOR144C, strain elg1, hits give low values 0.999 | locus YOR184W, strain ser1, hits give low values 0.969 | locus YOR231W, strain MKK1, hits give low values 1.04 | locus YOR265W, strain rbl2, hits give low values 1.02 | locus YOR270C, strain vph1, hits give low values 0.965 | locus YOR290C, strain snf2, hits give low values 0.988 | locus YOR316C, strain cot1, hits give low values 0.994 | locus YPL051W, strain arl3, hits give low values 1.01 | locus YPL055C, strain LGE1, hits give low values 0.959 | locus YPL078C, strain atp4, hits give low values 1.03 | locus YPL106C, strain sse1, hits give low values 1 | locus YPL240C, strain hsp82, hits give low values 1.01 | locus YPL241C, strain CIN2, hits give low values 0.975 | locus YPL256C, strain CLN2, hits give low values 1 | locus YPR119W, strain clb2, hits give low values 0.998 | locus YPR141C, strain kar3, hits give low values 0.997 | locus YPR163C, strain tif3, hits give low values 1.01 | locus YPR167C, strain met16, hits give low values 1 | strain wtn01, hits give low values 1.03

— PubChem BioAssay AID1159580 (chemical genetic matrix, 2015)
